Experimental data as given in ChEMBL document CHEMBL4513146, “CO-ADD screening of Karazin Kharkiv National University (Ukraine) compounds”.
Measured potencies and affinities stand elsewhere.

Columns and labels:
Klebsiella pneumoniae = details: Concentration 32 ug.mL-1;; ASSAY_TEST Inhibition of Bacterial Growth; detection method Absorption (OD600); MEDIA CAMHB; plate type 384well; NBS; CORNING #3640; time 18 hr
Candida albicans = details: Concentration 32 ug.mL-1; ASSAY_TEST Inhibition of Fungal Growth; detection method Absorption (OD530)
Cryptococcus neoformans = details: Concentration 32 ug.mL-1; ASSAY_TEST Inhibition of Fungal Growth; detection method Resazurin; Absorption (OD600-OD570); plate type 384well; NBS; CORNING #3640

SMILES | Inhibition (Klebsiella pneumoniae) | Inhibition (Candida albicans) | Inhibition (Cryptococcus neoformans)
Cc1cc(C)cc(N(Cc2ccc(F)cc2)S(=O)(=O)c2cccn3cnnc23)c1 | 7.95% | 1.02% | -10.98%
COC(=O)c1ccc(NC(=O)Cn2nc3ccc(Sc4ccc(C)cc4)nn3c2=O)cc1 | 13.07% | 2.46% | -10.13%
COc1ccc(CNC(=O)Cn2nc3c(Oc4ccccc4C)nccn3c2=O)cc1 | 7.26% | -2.47% | -8.82%
Cc1cc(C)cc(N(Cc2cccc(Cl)c2)S(=O)(=O)c2cccn3cnnc23)c1 | 9.53% | 1.12% | -7.68%
COC(=O)c1ccc(NC(=O)Cn2nc3c4cc(-c5ccc(Cl)cc5)nn4ccn3c2=O)cc1 | 10.1% | 2.64% | -4.53%
CCc1ccccc1Sc1nccn2c(=O)n(CC(=O)NCc3ccc(OC)cc3)nc12 | 1.83% | 2.04% | -1.62%
CCc1nnc2c(=O)n(CC(=O)Nc3ccc(C(C)C)cc3)c3ccccc3n12 | 15.72% | -0.82% | -28.42%
O=C(Cn1nc2nc(Nc3ccc(F)cc3)ccn2c1=O)NCc1ccc(F)cc1Cl | 11.65% | 1.62% | -8.71%
Cc1cccc(Sc2nccn3c(=O)n(CC(=O)N4CCN(c5ccccc5)CC4)nc23)c1 | 4.67% | 0.98% | -15.76%
CC(=O)c1ccc(NC(=O)Cn2nc3c(SC4CCCCC4)nccn3c2=O)cc1 | 4.71% | 0.5% | -15.4%
Cc1ccc(-n2ccn3c(SC(C)C(=O)Nc4ccc5c(c4)OCCO5)nnc3c2=O)cc1C (stereo not given) | 15.49% | 0.29% | -6.97%
Cc1cc2nn(CC(=O)Nc3ccc(F)cc3F)c(=O)n2c(Nc2ccc(C)c(F)c2)n1 | 8.43% | 24.78% | -2.94%
COc1cccc(-n2ccn3c(SCC(=O)NCc4ccco4)nnc3c2=O)c1 | 16.06% | 4.76% | -13.76%
CC(=O)c1ccc(NC(=O)Cn2c(=O)c3nnc(C(C)C)n3c3ccccc32)cc1 | 9.51% | 0.56% | -14.82%
Cc1ccc(S(=O)(=O)Nc2ccc3nnc(-c4ccccc4)n3n2)cc1C | 0.88% | 0.52% | -4.99%
COc1cc(NC(=O)Cn2nc3ccc(SC(C)(C)C)nn3c2=O)cc(OC)c1OC | 14.77% | 0.63% | -18.78%
Cc1ccc(Sc2nccn3c(=O)n(CC(=O)Nc4ccc(F)c(Cl)c4)nc23)c(C)c1 | -6.57% | 10.6% | -11.17%
Cc1nnc2ccc(S(=O)(=O)N(Cc3ccccc3)c3ccc(F)cc3)cn12 | 4.54% | 1.53% | -1.68%
Cc1ccc(C)c(S(=O)(=O)Nc2ccc3nncn3n2)c1 | 4.11% | 0.56% | -3.83%
CC(C)CCNC(=O)CSc1nnc2c(=O)n(-c3ccc(F)cc3)ccn12 | 11.65% | 4.94% | -13.8%
COc1ccccc1N1CCN(C(=O)Cn2nc3c(Sc4cccc(C)c4)nccn3c2=O)CC1 | -0.72% | 2.52% | -34.84%
CC(C)c1nnc2c(SCC(=O)Nc3ccc(Br)cc3)nc3ccccc3n12 | 6.82% | 0.48% | 0.69%
CC(C)c1nnc2c(SCC(=O)Nc3ccc(C#N)cc3)nc3ccccc3n12 | 10.23% | 0.55% | -7.9%
CCCCn1c(=O)c2sccc2n2c(=O)n(CC(=O)N3CCCC(C(=O)OCC)C3)nc12 (stereo not given) | -2.03% | -3.31% | -9.46%
O=c1n(Cc2cc(F)cc(F)c2)nc2ccc(-c3ccccc3)nn12 | 18.79% | 0.55% | -16.53%
O=C(CSc1nnc2c3cc(-c4ccc(F)cc4)nn3ccn12)NCc1ccc(Cl)cc1 | 0.77% | 7.94% | -17.49%
COc1ccc(-c2cc3c4nnc(SCC(=O)Nc5ccccc5C(F)(F)F)n4ccn3n2)cc1 | 8.66% | 3.79% | -13.07%
CCCCOc1ccc(-c2cc3c4nnc(SCC(=O)Nc5cc(C)ccc5OC)n4ccn3n2)cc1 | -4.93% | 45.46% | -16.58%
CCCCN(CC)c1ccc2nnc(CCc3nc(-c4ccc(OCc5ccccc5)cc4)no3)n2n1 | 10.12% | 5.5% | -16.46%
CCCCOc1ccc(-c2cc3c4nnc(SCC(=O)Nc5ccccc5F)n4ccn3n2)cc1 | -0.1% | 7.26% | -10.98%
